Where “and” joins values, the source holds several entries; their conditions need not be identical. Equal entries are not always repeated. Inconclusive results are not listed. Entries that show only a call come without a potency. More than one record can exist for a structure, and the calls need not agree. Calls of active or inactive are those of the source. Unless noted, calls follow the shape of the full dose curve.
Experiments:
[1] = qHTS assay to identify small molecule antagonists of the vitamin D receptor (VDR) signaling pathway - cell viability counter screen (AID 743225; active = well fitted curve in the direction sought with a large enough effect in the repeat runs; an effect the other way counts as inactive or inconclusive; also: nearly all actives have a fitted effect of over 50% in size)
Method in brief: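 HEK293T VDR-bla; cpd + 1a,25-(OH)2D3 3 nM final, 16 h 37C/5% CO2; B/G FRET substrate 2 h RT; then CellTiter-Glo 30 min RT, luminescence.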

[2] = qHTS assay to identify small molecule agonists of the NFkB signaling pathway (AID 1159509; active = well fitted curve in the direction sought with a large enough effect in the signal ratio in the repeat runs, not every such curve was filed as active; the % refers to the signal ratio; also: series mostly up to about 61 µM)
Method in brief: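 NFkB-bla ME-180 cells with a beta-lactamase reporter under an NF-kB response element were plated overnight, treated with compounds in DMSO for 5 hr at 37 C, then loaded with FRET substrate for 1.5 hr at room temperature.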

[3] = qHTS assay to identify small molecule agonists of the NFkB signaling pathway - cell viability counter screen (AID 1159515); also: series mostly up to about 61 µM; nearly all actives have a fitted effect of over 55% in size
Method in brief: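 Luminescence from CellTiter-Glo (30 min, room temperature) gives viability, measured in the same wells as the beta-lactamase reporter read. Cells were NFkB-bla ME-180, 2,000 per well, treated 5 hr with compounds.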

[4] = qHTS assay to identify small molecule agonists of the endoplasmic reticulum stress response signaling pathway (AID 1159516; active = well fitted activation curve with a large enough effect in the signal ratio in the repeat runs, not every such curve was filed as active; the % refers to the signal ratio)
Method in brief: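 Read-out is beta-lactamase cleavage of a FRET substrate (405 nm excitation; 460 and 530 nm emissions) in ESRE-bla HeLa cells after a 5 hr compound exposure at 37 C. Substrate incubation ran 2 hr at room temperature.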

[5] = qHTS assay to identify small molecule agonists of the endoplasmic reticulum stress response signaling pathway - cell viability counter screen (AID 1159517); also: nearly all actives have a fitted effect of over 50% in size; also: potency is read from the fitted curve at half-maximal effect
Method in brief: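 Cells, HeLa ESRE-bla; density, 1,500/well; dosing, 5 hr at 37 C, 5% CO2; readout, CellTiter-Glo luminescence after 30 min RT.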

[6] = qHTS assay to identify small molecule antagonists of the retinoid-related orphan receptor gamma (ROR-gamma) signaling pathway - cell viability counter screen (AID 1159520; active = well fitted curve in the direction sought with a large enough effect in the repeat runs; an effect the other way counts as inactive or inconclusive; also: nearly all actives have a fitted effect of over 50% in size)
Method in brief: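 Cytotoxicity was read from cellular ATP (CellTiter-Glo luminescence) after 16 hr at 37 C with 1 uM doxycycline induction. The inducer was added 2 hr after compound transfer to Tet-on ROR gamma CHO cells.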

[7] = molecular target: Nuclear receptor ROR-gamma (Homo sapiens) (UniProt P51449); assay: qHTS assay to identify small molecule antagonists of the retinoid-related orphan receptor gamma (ROR-gamma) signaling pathway (AID 1159521; active = well fitted curve in the direction sought with a large enough effect in the repeat runs; an effect the other way counts as inactive or inconclusive; also: nearly all actives have a fitted effect of over 50% in size; also: potency is read from the fitted curve at half-maximal effect)
Method in brief: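 Cells were plated, rested 4 h at 37 C, exposed to compounds for 2 h, then given 1 uM final doxycycline hyclate to induce RORγ expression. After 16 h, ONE-Glo luminescence from the ROR response element reporter was measured.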

[8] = qHTS assay to identify small molecule agonists of the AP-1 signaling pathway (AID 1159526)
[9] = qHTS assay to identify small molecule agonists of the AP-1 signaling pathway - cell viability counter screen (AID 1159525); also: nearly all actives have a fitted effect of over 55% in size
Method in brief: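 Luminescent ATP readout (Cell Titer Glo, 30 min RT), normalised to DMSO and tetra n-octyl ammonium bromide controls. Cells were ME-180 AP-1-bla in 0.5% dialyzed FBS Opti-MEM, with a 5 h, 37 °C compound exposure.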

[10] = molecular target: Retinoic acid receptor RXR-alpha (Homo sapiens) (UniProt P19793); assay: qHTS assay to identify small molecule agonists of the RXR signaling pathway (AID 1159527); also: nearly all actives have a fitted effect of over 35% in size
Method in brief: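 Cells plated at 2,000/well, rested 5 hr at 37 C, pin-dosed with DMSO compound solutions, incubated 16 hr, then loaded with B/G FRET substrate for 2 hr at RT before dual-emission fluorescence reading.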

Chain of Retinoic acid receptor RXR-alpha (Homo sapiens) (P19793 whole entry, looked up): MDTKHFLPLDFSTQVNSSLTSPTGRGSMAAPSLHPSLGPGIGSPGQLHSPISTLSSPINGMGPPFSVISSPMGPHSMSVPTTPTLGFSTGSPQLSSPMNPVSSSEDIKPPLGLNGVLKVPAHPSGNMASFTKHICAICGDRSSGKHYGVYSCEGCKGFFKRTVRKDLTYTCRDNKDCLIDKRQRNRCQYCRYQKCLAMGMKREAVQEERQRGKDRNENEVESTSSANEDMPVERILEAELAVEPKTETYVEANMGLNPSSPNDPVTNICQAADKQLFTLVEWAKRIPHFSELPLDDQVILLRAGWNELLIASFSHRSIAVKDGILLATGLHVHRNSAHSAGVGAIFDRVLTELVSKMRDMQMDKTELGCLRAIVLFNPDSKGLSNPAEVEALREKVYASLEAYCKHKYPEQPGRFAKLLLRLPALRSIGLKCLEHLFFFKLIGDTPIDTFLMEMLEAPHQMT

SMILES	Potency [1]	outcome [2]	outcome [3]	outcome [4]	Potency [5]	Potency [6]	Potency [7]	outcome [8]	Potency [9]	Potency [10]
OP(O)c1ccccc1	inactive	inactive	inactive	inactive	inactive	inactive	inactive	inactive		
C(COCC1CO1)OCC1CO1 (stereo not drawn)	inactive	inactive	inactive	inactive	inactive	inactive	inactive	inactive	inactive	
COP(=O)(O)OC	inactive	inactive	inactive	inactive	inactive	inactive	inactive	inactive		inactive
CCC(CC)(CNC(=O)CCCO)c1cccc(OC)c1	inactive	inactive	inactive	inactive	inactive	inactive	inactive	inactive		
C=CC(=O)OCCN(C)C	inactive	inactive	inactive	inactive	inactive	inactive	inactive	inactive		inactive
CN(C)CCc1c[nH]c2cccc(OP(=O)(O)O)c12	inactive	inactive	inactive	inactive	inactive	inactive	inactive	inactive		inactive
O=C1CCCCC1Cl (stereo not drawn)	inactive	inactive	inactive	inactive	inactive	inactive	inactive	inactive		inactive
ClC1=C(Cl)C2(Cl)C(CBr)CC1(Cl)C2(Cl)Cl (stereo not drawn)	inactive	inactive	inactive	inactive	54.9 µM (active) and inactive	inactive	inactive		inactive	inactive
O=c1[nH]c2ccccc2o1	inactive	inactive	inactive	inactive	inactive	inactive	inactive	inactive	inactive	
NC1(c2ccccc2)CCCCC1	inactive	inactive	inactive	inactive	inactive	inactive	inactive	inactive		inactive
ClCOCCl	inactive	inactive	inactive	inactive	inactive	inactive	inactive	inactive		inactive
CCCCCCCC(=O)Cl	inactive	inactive	inactive	inactive	inactive	inactive	inactive	inactive		inactive
CC(C)(C)c1cc(O)ccc1O	inactive	inactive	inactive	inactive	inactive	inactive	13.7 µM (active) and 24.3 µM (active)			

From PubChem BioAssay (Tox21)
